Here are results for 59 compounds from ChEMBL document CHEMBL3988442, “University of Dundee, Small-Polar-MMV Screening Library” (2021).

Out of some 69,000 compounds screened, about 420 (0.61%) showed an effect of 50% or more. This is one part of a sample in which strong results are shown more often than they occur.

The target in this assay is T1, Histidine--tRNA ligase (Leishmania infantum) (UniProt A4I591).
T1 sequence (whole entry): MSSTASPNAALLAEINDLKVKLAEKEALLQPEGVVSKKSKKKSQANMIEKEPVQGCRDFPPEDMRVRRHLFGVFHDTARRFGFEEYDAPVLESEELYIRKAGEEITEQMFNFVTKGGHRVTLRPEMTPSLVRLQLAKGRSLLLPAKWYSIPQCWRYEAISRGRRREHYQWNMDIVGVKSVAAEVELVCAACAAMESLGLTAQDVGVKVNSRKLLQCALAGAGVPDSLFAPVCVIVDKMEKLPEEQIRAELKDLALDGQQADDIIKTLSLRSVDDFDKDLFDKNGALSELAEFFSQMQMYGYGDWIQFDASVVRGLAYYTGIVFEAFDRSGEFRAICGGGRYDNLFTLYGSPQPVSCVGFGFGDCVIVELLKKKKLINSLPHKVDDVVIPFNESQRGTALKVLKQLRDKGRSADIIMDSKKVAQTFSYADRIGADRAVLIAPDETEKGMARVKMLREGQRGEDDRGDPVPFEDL
The assay is described as follows: Leishmania infantum Histidine tRNA synthetase (LdHisRS). Details: scale not given: in the data most compounds retested in dose-response had high values. The following applies: 30 µM. Type of assay: functional.
In the case of `CCS(=O)(=O)N1Cc2c(Cn3ccnc3)nn(C)c2C1`, the Percent Effect was 11.1%. Then `CC(C)c1cc(N2CC[C@H](F)C2)n2nccc2n1`, with 22.2%; and `Cc1ccc(N2CC[C@@H]3[C@@H]2CCN3C(=O)c2cscn2)nn1`, with 7.89%; and `O=C1OCCN1CC(=O)N1C[C@H]2CC[C@@H]1CN(Cc1cscn1)C2`, with -18.2%.

With `Cc1nc(CN2CC[C@H]3[C@H]2CCN3c2nncs2)cs1`, the Percent Effect was 17.5%. For `CNC[C@H]1CC[C@H](c2cc(CN(C)S(=O)(=O)N(C)C)n(C)n2)CC1`, the Percent Effect was -50%. Next, `Cc1nccn1-c1ccc(NS(=O)(=O)c2cccnc2)cn1`: 33.7%. Next, `Cc1ccc(NC(=O)Nc2c(O)oc3ccccc3c2=O)cc1C`: 16.1%. Next, `Cc1ccc(S(=O)(=O)Nc2ccc(-n3cccc3C(=O)O)c(C)c2)cc1`: 6.25%; `O=C(CC1CC1)N[C@@H]1CN(Cc2ccc(F)cc2)C[C@@H]2CCCO[C@@H]21`: 11.4%.

In the case of `Cc1cc(C(=O)N2C[C@@H]3COC[C@]3(COCc3cccnc3)C2)no1`, the Percent Effect was found to be 12.6%. Next, `COc1cccc(-c2n[nH]c3c2CN(C(=O)c2ccncc2)CC3)c1`: 0%; `CC(C)(C)NC[C@@H]1CCC[C@@H]2CN(Cc3csnn3)C[C@@H]21`: 17.1%; `O=S(=O)(CCCn1cncn1)Cc1ccc(F)cc1Cl`: 109%. With `Cn1ccnc1CN1CCN(c2ncnc3ccsc23)CC1`, the Percent Effect is 11%. As to `COCC(=O)N1CC[C@H]2N(C)CC[C@@]2(C(=O)Nc2ccccc2)CC1`, the Percent Effect came out at 15.4%. In the case of `O=C(Nc1cccnc1)[C@H]1C[C@@H]2CN(Cc3ccc(F)cc3)C[C@H]1O2`, the Percent Effect turned out to be 10%.

Take `Clc1ccc(C2(CNC3=NCCN3)CCCCC2)cc1`: the Percent Effect came to 50%. For `Cn1cc(NC(=O)N2CCC(Cc3ccccc3)CC2)ccc1=O`, the Percent Effect is 101%. Consider `COC[C@@]12CCC[C@@H]1CN(C(=O)COC1CCCC1)C2`, for which the Percent Effect is 0%. As to `Cc1ccccc1CC(C)(C)NC(=O)COc1cccc(C(N)=O)c1`, the Percent Effect was 22.1%.

Turning to `CNC(=O)[C@@]12CCO[C@@H]1CCN(S(=O)(=O)c1ccccc1)C2`, the Percent Effect was 15%. Consider `COc1ccccc1S(=O)(=O)Nc1cnc(O)cc1C`, for which the Percent Effect was found to be 20.5%. Take `Cn1cc(C(=O)N2CCCC2c2ccc3c(c2)OCO3)ccc1=O` (centres undefined): the Percent Effect came to 12.1%. Then `COc1cccn(CC(=O)N(C)CCOc2cc(C)cc(C)c2)c1=O`, with 105%. Then `COc1ccc(CNC(=O)Nc2ccc(S(=O)(=O)C(F)F)cc2)cc1`, with 18.3%.

On to `COCCOC(=O)N1CCN2C[C@@H](CO)[C@H](c3ccccc3)[C@H]2C1`, for which the Percent Effect came out at 2.04%.

In the case of `CCn1nc2c(cc1=O)CN(c1ncnc3sccc13)CC2`, the Percent Effect worked out at 102%. Then `O=C(C1CCOCC1)N1C[C@H]2C[C@H](OCc3ccccc3)C[C@H]2C1`, with 12.9%; and `CC1=C(C#N)C(=O)NC(=O)/C1=C\c1c(C)nn(-c2ccc(Cl)cc2)c1O`, with 51.5%; and `CCCC(=O)N(CCN1CCOCC1)c1nc2c(OC)ccc(C)c2s1`, with -3.48%. Next, `CC(C)(C)CC(=O)Nc1ccccc1SCC(N)=O`: 9.57%; `CC(=O)N1CCO[C@@H]2CN(Cc3cccc(Cl)c3)C[C@@H]2C1`: 15.3%. With `O=S(=O)(CCCn1cncn1)Cc1ccccc1Cl`, the Percent Effect was found to be 19.7%.

With `COCCNC(=O)[C@H]1CN(Cc2scnc2C)C[C@H]2OCC[C@@H]12`, the Percent Effect was determined as 13.3%.

As for `O=C1CN(C(=O)c2cc(-c3ccco3)nc3c(Cl)cccc23)CCN1`, the Percent Effect turned out to be 81.7%. Then `O=C(C1=NN(Cc2ccccc2)c2ccccc2S1(=O)=O)N1CCCC1`, with 53.9%; and `CCOC(=O)[C@]12CCCN(Cc3nccs3)C[C@H]1CN(C(C)=O)C2`, with 10.7%.

Turning to `Brc1cccc(C2(CNCc3cc[nH]c3)CCOCC2)c1`, the Percent Effect came to 40.9%.

For the compound `NC[C@H]1CC[C@H](C(NC(=O)C2CC2)c2ccccn2)CC1` (some centres undefined), the Percent Effect is 18.8%.

For `CC(C)CCC(=O)Nc1ccc2oc(=O)n(CCN(C)C)c2c1`, the Percent Effect was 27.7%. With `Cc1noc([C@]23COC[C@H]2CN(C(=O)Cc2ccsc2)C3)n1`, the Percent Effect is 9.91%.

Turning to `Cn1cccc(NC(=O)N2CCC(COCc3ccccc3)C2)c1=O` (centres undefined), the Percent Effect turned out to be 108%. Then `CCC(C#N)NC(=O)c1sccc1OC` (centres undefined), with 10.6%; and `COc1ccc(C(C)=O)cc1CN1CCn2cccc2C1C` (centres undefined), with 52.7%. Then `O=C1CC(c2ccc(C(=O)O)cc2)c2ncn(-c3cccc(Cl)c3)c2N1` (centres undefined), with 51.7%; and `CCOC1CCN(C(=O)NCc2ccc(C(=O)N(C)C(C)C)cc2)CC1`, with 16.7%; and `Cc1cc(N2CCC(Cc3ccccc3)CC2)ncn1`, with 21.4%. For the compound `CCOc1cc(N2CCN(C(=O)c3ccc(OC)cc3)CC2)nc(C)n1`, the Percent Effect stood at 5.98%. Next, `CCc1cc(N2CCSCC2)n2nc(C)c(C)c2n1`: -0.971%; `Cc1nccc([C@@H]2C[C@@H]3CCN(S(C)(=O)=O)C[C@H]3O2)n1`: 22.6%; `Cn1cccc1C(=O)NC[C@]12COC[C@H]1CN(Cc1nccs1)C2`: 12.8%. Then `CCOc1c(Cl)cc(Cl)cc1CNCCCn1ccnc1`, with 58.3%; and `Cc1ccc(CN2C[C@H](N(C)Cc3cncnc3)[C@H]3OCCC[C@H]32)o1`, with 15.4%; and `CCCn1nc2c(cc1=O)CN(CCN1CCCC1=O)CC2`, with 23.7%.

`O=C(Cc1ccncc1)N1C[C@@H]2CC[C@H](C1)N(Cc1ccccc1)C2=O`: the Percent Effect came out at 6.56%.

In the case of `NCC1Cc2cccc(-c3nccc(N4CCC(O)CC4)n3)c2O1` (centres undefined), the Percent Effect was 34.3%. For the compound `CC(=O)N1CCO[C@@H]2CN(S(=O)(=O)c3ccc(F)cc3)CC[C@@H]2C1`, the Percent Effect worked out at 17%.

As for `Cc1nc(COC[C@]23COC[C@H]2CN(Cc2ccoc2)C3)cs1`, the Percent Effect worked out at 22.6%.
